In PubChem BioAssay AID1159580 (chemical genetic matrix, 2015):
Among all 5,500 compounds or so, about 2,000 (36%) were called active. Roughly 18% stayed inconclusive and do not appear here. Rule as the data show it: active = normalized growth mostly below about 0.91 (no sharp cut-off); inconclusive = no clear call, values can overlap the other calls; inactive = mostly above about 0.92. The list shows a part of the results.

Experiment: chemical genetic growth profiling, strain panel (AID 1159580);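 also: tested at 20 µM; growth read once vehicle control cultures reached saturation at 30 °C; 1 = growth at the plate median or of vehicle wells; lower values mean less growth of the strain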
Details: S. cerevisiae deletion strains, growth OD
[1] = locus YAR019C, strain CDC15, active compounds read low
[2] = locus YBL105C, strain PKC1, active compounds read low
[3] = locus YBR135W, strain CKS1, active compounds read low
[4] = locus YBR136W, strain MEC1, active compounds read low
[5] = locus YBR160W, strain CDC28, active compounds read low
[6] = locus YDL017W, strain CDC7, active compounds read low
[7] = locus YDL028C, strain MPS1, active compounds read low
[8] = locus YDL101C, strain DUN1, active compounds read low
[9] = locus YDL108W, strain KIN28, active compounds read low
[10] = locus YDL132W, strain cdc53, active compounds read low
[11] = locus YDL214C, strain PRR2, active compounds read low
[12] = locus YDR052C, strain DBF4, active compounds read low
[13] = locus YDR054C, strain cdc34, active compounds read low
[14] = locus YDR226W, strain ADK1, active compounds read low
[15] = locus YDR477W, strain SNF1, active compounds read low
[16] = locus YER123W, strain YCK3, active compounds read low
[17] = locus YER133W, strain GLC7, active compounds read low
[18] = locus YFL009W, strain cdc4, active compounds read low
[19] = locus YFL029C, strain CAK1, active compounds read low
[20] = locus YFR003C, strain YPI1, active compounds read low
[21] = locus YFR019W, strain FAB1, active compounds read low
[22] = locus YFR028C, strain CDC14, active compounds read low
[23] = locus YGR040W, strain KSS1, active compounds read low
[24] = locus YGR052W, strain FMP48, active compounds read low
[25] = locus YGR092W, strain DBF2, active compounds read low
[26] = locus YHR030C, strain SLT2, active compounds read low
[27] = locus YHR079C, strain IRE1, active compounds read low
[28] = locus YHR082C, strain KSP1, active compounds read low
[29] = locus YHR205W, strain SCH9, active compounds read low
[30] = locus YIL147C, strain SLN1, active compounds read low
[31] = locus YJL095W, strain BCK1, active compounds read low
[32] = locus YJL128C, strain PBS2, active compounds read low
[33] = locus YJL157C, strain FAR1, active compounds read low
[34] = locus YJR016C, strain ILV3, active compounds read low
[35] = locus YJR066W, strain TOR1 (second series), active compounds read low
[36] = locus YJR066W, strain TOR1, active compounds read low
[37] = locus YKL048C, strain ELM1, active compounds read low
[38] = locus YKL067W, strain YNK1, active compounds read low
[39] = locus YKL101W, strain HSL1, active compounds read low
[40] = locus YKL193C, strain SDS22, active compounds read low
[41] = locus YKL203C, strain TOR2, active compounds read low
[42] = locus YLR113W, strain HOG1, active compounds read low
[43] = locus YLR133W, strain CKI1, active compounds read low
[44] = locus YLR403W, strain SFP1, active compounds read low
[45] = locus YML070W, strain DAK1, active compounds read low
[46] = locus YMR001C, strain CDC5, active compounds read low
[47] = locus YMR205C, strain PFK2 (second series), active compounds read low
[48] = locus YMR277W, strain FCP1, active compounds read low
[49] = locus YNL006W, strain LST8, active compounds read low
[50] = locus YNL020C, strain ARK1, active compounds read low
[51] = locus YNL161W, strain CBK1, active compounds read low
[52] = locus YNL183C, strain NPR1, active compounds read low
[53] = locus YNL207W, strain RIO2, active compounds read low
[54] = locus YNL222W, strain SSU72, active compounds read low
[55] = locus YNL307C, strain MCK1 (second series), active compounds read low
[56] = locus YOL078W, strain AVO1, active compounds read low
[57] = locus YOL136C, strain PFK27, active compounds read low
[58] = locus YOR061W, strain CKA2, active compounds read low
[59] = locus YOR119C, strain RIO1, active compounds read low
[60] = locus YOR231W, strain MKK1, active compounds read low
[61] = locus YOR329C, strain SCD5, active compounds read low
[62] = locus YPL031C, strain PHO85, active compounds read low
[63] = locus YPL153C, strain RAD53, active compounds read low
[64] = locus YPL204W, strain HRR25, active compounds read low
[65] = locus YPL209C, strain IPL1, active compounds read low
[66] = locus YPL256C, strain CLN2, active compounds read low
[67] = locus YPR025C, strain CCL1, active compounds read low
[68] = locus YPR106W, strain ISR1, active compounds read low
[69] = locus YPR111W, strain DBF20, active compounds read low
[70] = strain NNK1, active compounds read low
[71] = strain TSCII, active compounds read low

Measured: normalized growth

CC(NC(=S)N/N=C\c1ccccc1O)c1ccccc1 (stereo not drawn)
active: [26] 0.772
inactive: [1] 0.984 | [2] 0.982 | [3] 0.971 | [4] 0.975 | [5] 0.974 | [6] 0.974 | [7] 0.981 | [8] 0.977 | [9] 0.969 | [10] 0.973 | [11] 0.973 | [12] 0.986 | [13] 0.951 | [14] 0.97 | [15] 0.927 | [16] 0.905 | [17] 0.953 | [18] 0.972 | [19] 0.974 | [20] 0.979 | [21] 0.99 | [22] 0.982 | [23] 0.944 | [24] 1.06 | [25] 0.897 | [27] 0.951 | [28] 1.03 | [29] 1.01 | [30] 0.985 | [31] 0.87 | [32] 0.986 | [33] 0.966 | [34] 0.977 | [35] 0.944 | [36] 0.943 | [37] 0.972 | [38] 0.992 | [39] 0.978 | [40] 0.976 | [41] 0.98 | [42] 0.966 | [43] 0.97 | [44] 0.939 | [45] 0.964 | [46] 0.979 | [47] 0.977 | [48] 0.971 | [49] 0.991 | [50] 0.964 | [51] 0.984 | [52] 0.896 | [53] 0.976 | [54] 0.974 | [55] 0.933 | [56] 0.978 | [57] 0.984 | [58] 0.959 | [59] 1.04 | [60] 0.981 | [61] 0.983 | [62] 0.927 | [63] 0.929 | [64] 0.922 | [65] 0.979 | [66] 0.944 | [67] 0.979 | [68] 0.992 | [69] 0.983 | [70] 0.992 | [71] 0.978

CC(C)(C)NC(=S)N/N=C\c1ccccc1O
inactive: [1] 0.954 | [2] 0.957 | [3] 0.958 | [4] 0.958 | [5] 0.947 | [6] 0.96 | [7] 0.951 | [8] 0.964 | [9] 0.947 | [10] 0.95 | [11] 0.924 | [12] 0.97 | [13] 0.943 | [14] 0.961 | [15] 0.876 | [16] 0.848 | [17] 0.882 | [18] 0.928 | [19] 0.947 | [20] 0.955 | [21] 0.95 | [22] 0.957 | [23] 0.875 | [24] 0.954 | [25] 0.692 | [26] 0.901 | [27] 0.806 | [28] 0.931 | [29] 0.972 | [30] 0.953 | [31] 0.941 | [32] 0.949 | [33] 0.891 | [34] 0.954 | [35] 0.878 | [36] 0.789 | [37] 0.947 | [38] 0.897 | [39] 0.917 | [40] 0.951 | [41] 0.968 | [42] 0.915 | [43] 0.926 | [44] 0.867 | [45] 0.902 | [46] 0.95 | [47] 0.941 | [48] 0.93 | [49] 0.945 | [50] 0.903 | [51] 0.955 | [52] 0.955 | [53] 0.954 | [54] 0.944 | [55] 0.841 | [56] 0.955 | [57] 0.904 | [58] 0.882 | [59] 0.909 | [60] 0.828 | [61] 0.959 | [62] 0.867 | [63] 0.865 | [64] 0.837 | [65] 0.941 | [66] 0.949 | [67] 0.954 | [68] 0.968 | [69] 0.949 | [70] 0.967 | [71] 0.94

COc1ccccc1NC(=S)N/N=C\c1ccccc1O
inactive: [1] 0.962 | [2] 0.968 | [3] 0.967 | [4] 0.965 | [5] 0.967 | [6] 0.967 | [7] 0.96 | [8] 0.978 | [9] 0.954 | [10] 0.965 | [11] 0.941 | [12] 0.973 | [13] 0.957 | [14] 0.959 | [15] 0.938 | [16] 0.928 | [17] 0.942 | [18] 0.965 | [19] 0.953 | [20] 0.97 | [21] 0.976 | [22] 0.966 | [23] 0.939 | [24] 1.02 | [25] 0.891 | [26] 0.903 | [27] 0.956 | [28] 0.964 | [29] 0.98 | [30] 0.961 | [31] 0.978 | [32] 0.957 | [33] 0.951 | [34] 0.979 | [35] 0.903 | [36] 0.942 | [37] 0.962 | [38] 0.955 | [39] 0.948 | [40] 0.964 | [41] 0.971 | [42] 0.955 | [43] 0.942 | [44] 0.916 | [45] 0.973 | [46] 0.958 | [47] 0.959 | [48] 0.966 | [49] 0.97 | [50] 0.955 | [51] 0.967 | [52] 0.975 | [53] 0.97 | [54] 0.967 | [55] 0.949 | [56] 0.968 | [57] 0.967 | [58] 0.931 | [59] 0.941 | [60] 0.967 | [61] 0.969 | [62] 0.93 | [63] 0.937 | [64] 0.941 | [65] 0.967 | [66] 0.929 | [67] 0.968 | [68] 0.969 | [69] 0.978 | [70] 0.986 | [71] 0.969
